Consider twelve compounds from PubChem BioAssay (NCATS).

Molecules are shown by their SMILES. “And” between values parts separate entries of the source, which are not always exact repeats. Equal values may be shown once. Inconclusive results are not listed. The source made the active and inactive calls. Calls come from the whole dose curve; as a rule, active = well fitted curve in the direction sought with a large enough effect; inconclusive = small, poorly fitted or top-dose-only effect, or another doubt; inactive = no such curve, though single readings can be large; an effect the other way counts as inactive or inconclusive.

A short description of test [1]: P-glycoprotein substrates identified in KB-8-5-11 adenocarcinoma cell line, qHTS therapeutic library screen (AID 1346987). Note: nearly all actives have a fitted effect of over 65% in size. Note: potency is the fitted concentration of half-maximal effect. The procedure, abridged: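 KB-8-5-11, a colchicine-selected P-gp-overexpressing KB-3-1 subline, was grown without colchicine for the assay. Cells were seeded at 500 cells/well, dosed in concentration-response and incubated 72 h at 37 degree C, 5% CO2. Viability was read by CellTiter-Glo luminescence.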

Test [2] in a line: NS1 protein of Zika virus - qHTS assay to identify small molecule inhibitors in human HEK 293 cells (AID 1347053). Note: nearly all actives have a fitted effect of over 55% in size. Note: potency is the fitted concentration of half-maximal effect. The procedure, abridged: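 Inhibition of NS1 expression was scored in HEK 293 cells given compound 1 h ahead of MR766 virus (MOI = 0.5). Following 24 h at 37 C, two anti-NS1 antibodies generated a TR-FRET signal, scaled between uninfected and infected controls.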

A short description of test [3]: qHTS of pediatric cancer cell lines to identify multiple opportunities for drug repurposing: Primary screen for TC32 cells (AID 1347089). Note: nearly all actives have a fitted effect of over 60% in size. Note: potency is the fitted concentration of half-maximal effect. The procedure, abridged: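 Luminescent ATP read-out (CellTiter-Glo) of metabolically active TC32 cells after 48 h exposure. Concentration-response curves came from 11-point (MIPE, 0.78 nM–46 µM) or 8-point (NPC, 0.59 nM–46 µM) primary titrations; follow-up used 11 points.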

A short description of test [4]: qHTS of pediatric cancer cell lines to identify multiple opportunities for drug repurposing: Primary screen for DAOY cells (AID 1347090). Note: series mostly up to about 46 µM; nearly all actives have a fitted effect of over 55% in size. The procedure, abridged:
(§1)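 Cell viability, CellTiter-Glo luminescence; 500-1,000 cells/well, 8- or 11-point titration, 48 h compound exposure at 37 degrees C, 5% CO2. Controls: DMSO neutral, bortezomib 2.3 µM final as positive.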

A short description of test [5]: qHTS of pediatric cancer cell lines to identify multiple opportunities for drug repurposing: Primary screen for SJ-GBM2 cells (AID 1347091). Note: potency is the fitted concentration of half-maximal effect. Summed up:
as §1

The nature of test [6]: qHTS of pediatric cancer cell lines to identify multiple opportunities for drug repurposing: Primary screen for A673 cells (AID 1347092). Note: nearly all actives have a fitted effect of over 45% in size. Note: potency is the fitted concentration of half-maximal effect. The procedure, abridged: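 Cell viability of A673 measured by CellTiter-Glo ATP luminescence after 48 hours compound exposure. Dilution series spanned 0.78 nM to 46 µM (MIPE, 11-point) or 0.59 nM to 46 µM (NPC, 8-point); bortezomib 2.3 uM positive control.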

Test [7] is described as follows: qHTS of pediatric cancer cell lines to identify multiple opportunities for drug repurposing: Primary screen for SK-N-MC cells (AID 1347093). Note: potency is the fitted concentration of half-maximal effect. Summed up: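 Metabolically active cells were quantified by ATP-dependent luminescence (CellTiter-Glo, 15 min at room temperature) following 48 h treatment. Cells had been plated at 500-1,000 per well and settled for 5 h beforehand.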

Test [8] is described as follows: qHTS of pediatric cancer cell lines to identify multiple opportunities for drug repurposing: Primary screen for U-2 OS cells (AID 1347096). Note: nearly all actives have a fitted effect of over 50% in size. Note: potency is the fitted concentration of half-maximal effect. Summed up:
(§2)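 Cells (500-1,000/well) rested 5 h, then received compounds for 48 h; metabolically active cells were measured by CellTiter-Glo luminescence. Final concentrations spanned up to 46 µM (MIPE, 11-point) or 0.59 nM-46 µM (NPC, 8-point) in primary screens, 11-point in follow-ups.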

Test [9] is described as follows: qHTS of pediatric cancer cell lines to identify multiple opportunities for drug repurposing: Primary screen for Saos-2 cells (AID 1347097). Note: nearly all actives have a fitted effect of over 40% in size. Note: potency is the fitted concentration of half-maximal effect. The procedure, abridged: (§3)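 CRCs from 8- or 11-point titrations (lowest final 0.59 nM NPC, 0.78 nM MIPE). Cell viability: CellTiter-Glo after 48 h incubation, 15 min room-temperature development, luminescence imaging.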
Test [10] is described as follows: qHTS of pediatric cancer cell lines to identify multiple opportunities for drug repurposing: Primary screen for SK-N-SH cells (AID 1347098). Note: nearly all actives have a fitted effect of over 65% in size. The procedure, abridged:
as §2

Test [11] in a line: qHTS of pediatric cancer cell lines to identify multiple opportunities for drug repurposing: Primary screen for NB-EBc1 cells (AID 1347095). Note: potency is the fitted concentration of half-maximal effect. The procedure, abridged: as §3
Test [12] can be described thus: qHTS of pediatric cancer cell lines to identify multiple opportunities for drug repurposing: Primary screen for BT-37 cells (AID 1347094). Note: potency is the fitted concentration of half-maximal effect. Summed up: as §3

For the compound `CC(C)(F)C[C@H](N[C@@H](c1ccc(-c2ccc(S(C)(=O)=O)cc2)cc1)C(F)(F)F)C(=O)NC1(C#N)CC1`, the Potency result in [1], in test [2], in test [3], in test [4], in test [6] and in test [7] was “inactive” in each case. Further, the Potency result in test [8], in [9] and in [10] was “inactive” throughout. For the same compound, the Potency in test [5] is 14800 nM (active).

Consider `N[C@@H](CC(=O)N1CCn2c(nnc2C(F)(F)F)C1)Cc1cc(F)c(F)cc1F`, for which the Potency entry in test [1], in test [2], in test [3], in test [4], in test [5] and in test [6] was “inactive” each time. Moreover, the Potency entry in test [11] and in [8] was “inactive” throughout. In test [7], the Potency was 18700 nM (active).

`CN[C@@H]1[C@@H](O)[C@@H](O[C@@H]2[C@@H](O)[C@H](O[C@H]3O[C@H](CN)[C@@H](O)[C@H](O)[C@@H]3O)[C@@H](N)C[C@@H]2NC(=O)[C@@H](O)CN)OC[C@]1(C)O`: the Potency result in test [1], in [2], in [3], in [4], in [6] and in [7] was “inactive” each time. Besides, the Potency result in test [11], in [8] and in test [9] was “inactive” each time.

With `COc1cc(Cl)cn2c(-c3cccc(NC4CNC4)n3)cnc12`, the Potency entry in test [1], in test [2] and in test [3] was “inactive” each time. Also, the Potency in [5] is 5260 nM (active); in test [6], 4690 nM (active); in test [7], 2960 nM (active); in [11], 2960 nM (active).

As for `Cc1cc2nc3c(=O)[nH]c(=O)nc-3n(CC(O)C(O)C(O)CO)c2cc1C` (centres undefined), the Potency entry in test [1], in test [2], in [3], in test [4], in test [5] and in test [11] was “inactive” each time. In addition, the Potency result in test [9] is “inactive”. In [7], the Potency was 29600 nM (active).

On to `CC(C)[C@H](O)C(=O)N[C@@H](C)C(=O)N[C@@H]1C(=O)N(C)CCc2ccccc21`, for which the Potency result in [1], in test [2], in [3], in test [5], in test [12] and in [11] was “inactive” each time. Besides, the Potency result in test [8] and in test [10] was “inactive” in each case. Also, the Potency in test [6] was 23500 nM (active); in [7] it was 18700 nM (active).

For `CCC(=O)NCC[C@@H]1CCc2ccc3c(c21)CCO3`, the Potency entry in test [1], in [2], in [3], in test [4], in [7] and in [11] was “inactive” each time. Moreover, the Potency entry in test [8] and in [10] was “inactive” each time.

`O=C1CCCC(=O)C1C(=O)c1ccc(C(F)(F)F)cc1[N+](=O)[O-]`: the Potency result in test [1], in [2], in test [3], in test [4], in [6] and in test [11] was “inactive” each time. The Potency entry in test [8] and in test [9] was “inactive” each time.

With `CC(C)(C)c1[nH]cnc1C=c1[nH]c(=O)c(=Cc2ccccc2)[nH]c1=O`, the Potency was 2.4 nM (active) in test [1]; 3 nM (active) in [2]; 6.8 nM (active) in [3]; 1 nM (active) in test [5]; 1 nM (active) in [6]; 1 nM (active) in test [7]. In addition, the Potency in [11] is 1 nM (active).

Consider `O=C(O)c1nc(=O)[nH]c(=O)[nH]1`, for which the Potency result in test [1], in [2], in [3], in test [4], in [6] and in test [12] was “inactive” each time. Further, the Potency entry in test [11], in test [8] and in [10] was “inactive” in each case.

For the compound `Nc1ccc(-c2ccc3ncc4ccc(=O)n(-c5cccc(C(F)(F)F)c5)c4c3c2)cn1`, the Potency is 1 nM (active) and 36.6 nM (active) in [1]; 41.8 nM (active) in test [2]; 10.4 nM (active) in [3]; 3 nM (active) in [5]; 3 nM (active) in test [6]; 0.1 nM (active) in test [7]. The Potency in [12] is 10.9 nM (active); in test [11] it was 11.8 nM (active); in [8], 1480 nM (active); in [9] it was 148 nM (active).

As for `CN1CCN2c3ncccc3Cc3ccccc3C2C1` (centres undefined), the Potency result in test [1], in test [2], in test [3], in test [5], in test [6] and in test [7] was “inactive” each time. Besides, the Potency result in test [11], in test [8] and in test [10] was “inactive” throughout.
